Data published in PubChem BioAssay (NCATS).
Inconclusive results are not listed. The source made the active and inactive calls. Unless noted, the call rests on the fitted dose curve; in most records, active means well fitted curve in the direction sought with a large enough effect; inconclusive means small, poorly fitted or top-dose-only effect, or another doubt; inactive means no such curve, though single readings can be large; an effect the other way counts as inactive or inconclusive.

Experiments:
[1] = target: ATP-dependent 6-phosphofructokinase (Trypanosoma brucei brucei) (UniProt O15648); test: qHTS Assay to Find Inhibitors of T. brucei phosphofructokinase: hit validation (AID 492961);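 further: luminescence reports ADP formed as PFK phosphorylates fructose-6-phosphate with ATP; on the % scale 0 is the no-effect control and ±100 the full control effect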
In short: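 Percent activity derived from corrected luminescence, normalized between 0x and 1x enzyme controls, then fitted to concentration-response curves. Conditions: 1.25 nM PFK, 0.1 mM ATP, 0.5 mM F6P, 45 min RT.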

[2] = S16 Schwann cell viability assay (CellTiter-Glo assay) (AID 624031);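 further: native untransfected S16 rat Schwann cells; cellular ATP luminescence as a viability measure; plate controls were DMSO-treated cells for no effect and cell-free wells for full effect; nearly all actives have a fitted effect of over 70% in size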
In short: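 Rat S16 Schwann cells without reporter constructs received compound or DMSO for 24 h at 37 °C under 5% CO2. Cellular ATP was then quantified by CellTiter-Glo luminescence, with vehicle wells defined as 0% activity and cell-free wells as reference.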

[3] = S16 Schwann cell PMP22 intronic element beta-lactamase assay (AID 624044; calls by dose curve;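 further: 0% = DMSO and -100% = potassium clavulanate positive control; nearly all actives have a fitted effect of over 15% in size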); conditions: S16 rat Schwann cells, PMP22 element beta-lactamase FRET, 24 h; ratio activity, negative = inhibition: at 38.3 µM (top of the series)
In short: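 Beta-lactamase reporter under a PMP22 intronic regulatory element in stable S16 rat Schwann cells; 24 h compound exposure. 460 nm blue signal normalized between DMSO (0%) and potassium clavulanate, with 535 nm FRET tracking viability; curves classed by r2 and response.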

[4] = qHTS profiling for inhibitors of Plasmodium falciparum proliferation (AID 504749); further: nearly all actives have a fitted effect of over 60% in size; further: potency means the concentration at half of the fitted maximal effect;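 on activity, negative = inhibition: 0% = DMSO vehicle and full inhibition = artemisinin control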; conditions: P. falciparum in erythrocytes, SYBR Green DNA, 72 h; parasite line B
In short: (§1)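 Quantitative HTS: compounds pinned into medium, infected erythrocytes added (0.3% parasitemia, 2.5% hematocrit), 72 h culture at 37 C under 5% CO2. Saponin/Triton lysis with SYBR Green I, overnight RT, then fluorescence read.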

[5] = system: 7G8; test: as above; conditions: P. falciparum in erythrocytes, SYBR Green DNA, 72 h; series mostly up to 28.7 µM
In short: as §1

[6] = system: AA1029; test: as above; conditions: P. falciparum in erythrocytes, SYBR Green DNA, 72 h; series mostly up to 28.7 µM
In short: as §1

[7] = system: AS120; test: as above; conditions: P. falciparum in erythrocytes, SYBR Green DNA, 72 h; series mostly up to 28.7 µM
In short: as §1

[8] = system: ATS189; test: as above; conditions: P. falciparum in erythrocytes, SYBR Green DNA, 72 h; series mostly up to 28.7 µM
In short: as §1

[9] = system: ATS95; test: as above; conditions: P. falciparum in erythrocytes, SYBR Green DNA, 72 h; series mostly up to 28.7 µM
In short: as §1

[10] = system: C2A; test: as above; conditions: P. falciparum in erythrocytes, SYBR Green DNA, 72 h; series mostly up to 28.7 µM
In short: as §1

[11] = system: CP191; test: as above; conditions: P. falciparum in erythrocytes, SYBR Green DNA, 72 h; series mostly up to 28.7 µM
In short: as §1

[12] = system: CP211; test: as above; conditions: P. falciparum in erythrocytes, SYBR Green DNA, 72 h; series mostly up to 28.7 µM
In short: as §1

[13] = system: CP217; test: as above; conditions: P. falciparum in erythrocytes, SYBR Green DNA, 72 h; series mostly up to 28.7 µM
In short: as §1

[14] = system: CP237; test: as above; conditions: P. falciparum in erythrocytes, SYBR Green DNA, 72 h; series mostly up to 28.7 µM
In short: as §1

[15] = system: CP250; test: as above; conditions: P. falciparum in erythrocytes, SYBR Green DNA, 72 h; series mostly up to 28.7 µM
In short: as §1

[16] = system: CP252; test: as above; conditions: P. falciparum in erythrocytes, SYBR Green DNA, 72 h; series mostly up to 28.7 µM
In short: as §1

[17] = system: CP256; test: as above; conditions: P. falciparum in erythrocytes, SYBR Green DNA, 72 h; series mostly up to 28.7 µM
In short: as §1

[18] = system: CP260; test: as above; conditions: P. falciparum in erythrocytes, SYBR Green DNA, 72 h; series mostly up to 28.7 µM
In short: as §1

[19] = system: CP266; test: as above; conditions: P. falciparum in erythrocytes, SYBR Green DNA, 72 h; series mostly up to 28.7 µM
In short: as §1

[20] = system: CP335; test: as above; conditions: P. falciparum in erythrocytes, SYBR Green DNA, 72 h; series mostly up to 28.7 µM
In short: as §1

[21] = system: DIV14; test: as above; conditions: P. falciparum in erythrocytes, SYBR Green DNA, 72 h; series mostly up to 28.7 µM
In short: as §1

[22] = system: DIV17; test: as above; conditions: P. falciparum in erythrocytes, SYBR Green DNA, 72 h; series mostly up to 28.7 µM
In short: as §1

[23] = system: Dd2; test: as above; conditions: P. falciparum in erythrocytes, SYBR Green DNA, 72 h; series mostly up to 28.7 µM
In short: as §1

[24] = system: ECU; test: as above; conditions: P. falciparum in erythrocytes, SYBR Green DNA, 72 h; series mostly up to 28.7 µM
In short: as §1

[25] = system: GB4; test: as above; conditions: P. falciparum in erythrocytes, SYBR Green DNA, 72 h; series mostly up to 28.7 µM
In short: as §1

[26] = system: HB3; test: as above; conditions: P. falciparum in erythrocytes, SYBR Green DNA, 72 h; series mostly up to 28.7 µM
In short: as §1

[27] = system: ICS; test: as above; conditions: P. falciparum in erythrocytes, SYBR Green DNA, 72 h; series mostly up to 28.7 µM
In short: as §1

[28] = system: N140; test: as above; conditions: P. falciparum in erythrocytes, SYBR Green DNA, 72 h; series mostly up to 28.7 µM
In short: as §1

[29] = system: P93_24; test: as above; conditions: P. falciparum in erythrocytes, SYBR Green DNA, 72 h; series mostly up to 28.7 µM
In short: as §1

[30] = system: P94_40; test: as above; conditions: P. falciparum in erythrocytes, SYBR Green DNA, 72 h; series mostly up to 28.7 µM
In short: as §1

[31] = system: PAD; test: as above; conditions: P. falciparum in erythrocytes, SYBR Green DNA, 72 h; series mostly up to 28.7 µM
In short: as §1

[32] = system: PC26; test: as above; conditions: P. falciparum in erythrocytes, SYBR Green DNA, 72 h; series mostly up to 28.7 µM
In short: as §1

[33] = system: SC27B; test: as above; conditions: P. falciparum in erythrocytes, SYBR Green DNA, 72 h; series mostly up to 28.7 µM
In short: as §1

[34] = system: TAB109; test: as above; conditions: P. falciparum in erythrocytes, SYBR Green DNA, 72 h; series mostly up to 28.7 µM
In short: as §1

[35] = system: TAB113; test: as above; conditions: P. falciparum in erythrocytes, SYBR Green DNA, 72 h; series mostly up to 28.7 µM
In short: as §1

[36] = system: TAB165; test: as above; conditions: P. falciparum in erythrocytes, SYBR Green DNA, 72 h; series mostly up to 28.7 µM
In short: as §1

[37] = system: W2; test: as above; conditions: P. falciparum in erythrocytes, SYBR Green DNA, 72 h; series mostly up to 28.7 µM
In short: as §1

[38] = target: Androgen receptor (Homo sapiens) (UniProt P10275); test: qHTS assay for small molecule agonists of androgen receptor signaling (AID 588515; active means well fitted curve in the direction sought with a large enough effect in the signal ratio, with a control signal flat; the % refers to the signal ratio; further: on the % scale 0 is the no-effect control and ±100 the full control effect); conditions: AR-UAS-bla HEK293, beta-lactamase ratio, agonist 16 h; hits give high values
In short: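 Stimulation of an AR-responsive β-lactamase reporter in GripTite HEK293 cells was measured after 16 h compound exposure at 37 °C, via CCF4 fluorescence after 2 h RT. EC50 from Hill fits, normalized to R1881 at 30 nM.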

[39] = target: Androgen receptor (Homo sapiens) (UniProt P10275); test: qHTS assay for small molecule antagonists of androgen receptor signaling (AID 588516; active means well fitted curve in the direction sought with a large enough effect in the signal ratio, with a control signal flat, not every such curve was filed as active; the % refers to the signal ratio; further: on the % scale 0 is the no-effect control and ±100 the full control effect)
In short: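 HEK293 AR-UAS-bla cells, 10% dialyzed FBS medium; cpd titration + R1881 10 nM final, 16 h 37 C; CCF4 2 h RT; FRET ratio; IC50/efficacy via Hill fit.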

[40] = NFAT Signaling Pathway (AID 444; active means well fitted curve in either direction with a large enough effect, not every such curve was filed as active;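 further: carbachol stimulus at about its EC50 of 1 µM final; on the % scale 0 is the no-effect control and ±100 the full control effect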); conditions: Jurkat NFAT-bla M1, carbachol, beta-lactamase ratio, 5 h; at 17.2 µM (top of the series) unless noted
In short: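 Jurkat cells carrying an NFAT-driven β-lactamase reporter and co-transfected muscarinic M1 receptor were treated with compound plus carbachol (1 uM final, an EC50 level) for 5 h at 37 °C. CCF4 loading followed for 1 h at RT; 460/530 nm ratio gave %activity.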

[41] = Stat Signaling Pathway (AID 446; active means well fitted curve in either direction with a large enough effect, not every such curve was filed as active); conditions: ME-180 (cervical carcinoma) SIE beta-lactamase reporter, IL-6 stimulated, 5 h; at 17.2 µM (top of the series) unless noted
In short: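 Emission at 460 and 530 nm (excitation 405 nm) reports SIE-controlled beta-lactamase in ME-180 cells. Cells received compound with 40 pM IL-6 for 5 hrs at 37 C; data scaled between 300 pM IL-6 and 125 nM JAK-inhibitor controls.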

[42] = target: Glucocorticoid receptor (Homo sapiens) (UniProt P04150); test: GR-GFP Redistribution (AID 450;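 active means compounds whose dose series gives a full or clear partial fitted curve of increased nuclear translocation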; further: potency means the concentration at half of the fitted maximal effect)
Sequence of Glucocorticoid receptor (Homo sapiens) (P04150 whole entry, looked up): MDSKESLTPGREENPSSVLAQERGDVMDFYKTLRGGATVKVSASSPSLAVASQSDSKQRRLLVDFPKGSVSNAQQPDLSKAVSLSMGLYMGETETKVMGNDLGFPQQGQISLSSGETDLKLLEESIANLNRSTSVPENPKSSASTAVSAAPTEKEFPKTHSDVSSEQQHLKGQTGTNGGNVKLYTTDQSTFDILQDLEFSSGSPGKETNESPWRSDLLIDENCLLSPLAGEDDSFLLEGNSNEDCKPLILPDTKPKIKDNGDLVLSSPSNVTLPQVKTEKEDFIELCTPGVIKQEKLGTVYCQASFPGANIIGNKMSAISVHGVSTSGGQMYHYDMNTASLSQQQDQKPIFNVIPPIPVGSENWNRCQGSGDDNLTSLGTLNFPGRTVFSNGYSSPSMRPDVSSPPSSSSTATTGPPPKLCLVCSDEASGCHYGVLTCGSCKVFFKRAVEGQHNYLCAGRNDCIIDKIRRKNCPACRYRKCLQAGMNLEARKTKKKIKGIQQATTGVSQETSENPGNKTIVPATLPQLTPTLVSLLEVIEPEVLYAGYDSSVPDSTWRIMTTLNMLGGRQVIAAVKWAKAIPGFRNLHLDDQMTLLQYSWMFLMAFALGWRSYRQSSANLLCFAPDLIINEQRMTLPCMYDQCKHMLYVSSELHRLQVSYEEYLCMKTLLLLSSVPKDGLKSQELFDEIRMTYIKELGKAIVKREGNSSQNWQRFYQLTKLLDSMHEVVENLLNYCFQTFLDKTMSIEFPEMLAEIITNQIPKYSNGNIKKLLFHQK

Sequence of Androgen receptor (Homo sapiens) (P10275 whole entry, looked up): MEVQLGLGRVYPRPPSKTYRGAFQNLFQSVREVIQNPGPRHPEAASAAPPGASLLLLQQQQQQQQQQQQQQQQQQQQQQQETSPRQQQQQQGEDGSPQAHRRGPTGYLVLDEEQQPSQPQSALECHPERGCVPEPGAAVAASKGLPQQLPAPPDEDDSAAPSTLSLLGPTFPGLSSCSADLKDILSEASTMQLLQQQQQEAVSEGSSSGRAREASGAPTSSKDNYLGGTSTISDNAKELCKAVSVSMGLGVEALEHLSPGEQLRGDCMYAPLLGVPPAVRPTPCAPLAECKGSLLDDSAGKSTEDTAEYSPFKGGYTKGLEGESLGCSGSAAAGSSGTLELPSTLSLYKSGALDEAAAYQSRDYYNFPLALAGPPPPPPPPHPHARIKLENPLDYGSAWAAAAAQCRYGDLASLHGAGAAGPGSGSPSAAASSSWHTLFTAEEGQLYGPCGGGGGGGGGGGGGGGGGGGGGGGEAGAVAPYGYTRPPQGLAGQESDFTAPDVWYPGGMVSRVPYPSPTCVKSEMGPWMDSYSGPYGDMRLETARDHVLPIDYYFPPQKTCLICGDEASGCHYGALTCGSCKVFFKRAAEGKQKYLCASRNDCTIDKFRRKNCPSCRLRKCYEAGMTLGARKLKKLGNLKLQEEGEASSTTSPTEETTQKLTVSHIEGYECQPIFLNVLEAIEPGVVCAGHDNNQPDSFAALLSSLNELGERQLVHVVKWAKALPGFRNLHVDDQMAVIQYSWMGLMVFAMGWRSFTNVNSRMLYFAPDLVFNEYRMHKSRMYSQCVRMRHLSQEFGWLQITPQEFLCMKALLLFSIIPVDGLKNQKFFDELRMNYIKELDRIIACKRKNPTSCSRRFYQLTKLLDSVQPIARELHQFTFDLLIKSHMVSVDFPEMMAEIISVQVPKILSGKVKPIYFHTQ
Sequence of ATP-dependent 6-phosphofructokinase (Trypanosoma brucei brucei) (O15648 whole entry, looked up): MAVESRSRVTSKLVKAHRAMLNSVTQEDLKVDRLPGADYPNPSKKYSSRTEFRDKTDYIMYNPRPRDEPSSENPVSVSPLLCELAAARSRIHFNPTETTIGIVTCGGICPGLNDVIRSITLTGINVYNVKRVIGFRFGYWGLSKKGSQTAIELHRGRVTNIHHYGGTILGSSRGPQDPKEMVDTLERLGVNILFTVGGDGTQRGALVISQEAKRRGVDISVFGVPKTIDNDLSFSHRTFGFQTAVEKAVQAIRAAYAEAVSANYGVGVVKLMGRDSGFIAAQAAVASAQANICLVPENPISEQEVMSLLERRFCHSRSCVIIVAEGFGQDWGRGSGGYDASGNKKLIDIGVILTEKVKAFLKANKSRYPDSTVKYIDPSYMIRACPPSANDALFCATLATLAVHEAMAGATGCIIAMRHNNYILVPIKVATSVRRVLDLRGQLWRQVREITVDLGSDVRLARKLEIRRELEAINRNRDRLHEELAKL

CO[C@H]1/C=C/O[C@@]2(C)Oc3c(C)c(O)c4c(O)c(c5c(c4c3C2=O)NC2(CCN(CC(C)C)CC2)N=5)=NC(=O)/C(C)=C\C=C\[C@H](C)[C@H](O)[C@@H](C)[C@@H](O)[C@@H](C)[C@H](OC(C)=O)[C@@H]1C
inactive: Potency [1] | Potency [2] | Potency [3] | Potency [12] | Potency [19]
active: Potency [4] 4.47 µM | Potency [5] 7.08 µM | Potency [6] 11.2 µM | Potency [7] 12.6 µM | Potency [8] 5.01 µM | Potency [9] 8.91 µM | Potency [10] 8.91 µM | Potency [11] 8.91 µM | Potency [13] 8.91 µM | Potency [14] 10 µM | Potency [15] 7.08 µM | Potency [16] 8.91 µM | Potency [17] 8.91 µM | Potency [18] 8.91 µM | Potency [20] 13.5 µM | Potency [21] 8.49 µM | Potency [22] 10.7 µM | Potency [23] 7.94 µM | Potency [24] 7.94 µM | Potency [25] 12 µM | Potency [26] 11.2 µM | Potency [27] 8.91 µM | Potency [28] 8.91 µM | Potency [29] 6.31 µM | Potency [30] 8.91 µM | Potency [31] 10 µM | Potency [32] 10.7 µM | Potency [33] 8.91 µM | Potency [34] 11.2 µM | Potency [35] 7.94 µM | Potency [36] 7.94 µM | Potency [37] 4.78 µM

CN(C)c1ccc(C2(c3ccc(N(C)C)cc3)OC(=O)c3cc(N(C)C)ccc32)cc1
inactive: activation [38] 19.5% | outcome [39]

CCOc1ccc(CC2CC(=O)NC2=O)cc1 (stereo not drawn)
inactive: activity change, negative = inhibition [40] -5.51% | activity, negative = inhibition [41] -1.04% | Potency [42] > 20.6 µM

CCOc1ccc(-c2nnc3sc(COc4ccccc4)nn23)cc1
inactive: activity change, negative = inhibition [40] 4.76% | activity, negative = inhibition [41] 4.42% | Potency [42] > 20.6 µM

COc1ccc(C2/C(=C(/O)c3ccc(OC(C)C)cc3)C(=O)C(=O)N2CCCN2CCOCC2)cc1 (stereo not drawn)
inactive: activity change, negative = inhibition [40] -1.06% | activity, negative = inhibition [41] -10.9% | Potency [42] > 20.6 µM
